# Experimental data taken from PubChem BioAssay (Tox21).
# Records with an inconclusive call do not appear. Where a call stands in place of a potency, no number is given. Activity calls are given as the source filed them. Calls come from the whole dose curve; as a rule, active = well fitted cell-killing curve with a large enough effect in the repeat runs; inconclusive = weak or mixed curves, or effect the other way; inactive = flat fitted curve, though single readings scatter.
# Experiment: cAMP Responsive Elements (CRE) small molecule antagonists, cell-based qHTS assay: qHTS cell viability counter screen (AID 2060913); note: nearly all actives have a fitted effect of over 40% in size
# Conditions: CRE-bla HEK293T viability, CellTiter-Glo luminescence, 5 h; series mostly up to 92.4 µM
# Description: U.S. Tox21 Program National Center for Advancing Translational Sciences [NCATS] Division of Preclinical Innovation [DPI] U.S. Environmental Protection Agency [EPA] National Institutes of Environmental Health Sciences [NIEHS] National Toxicology Program [NTP] U.S. Food and Drug Administration [FDA] Tox21 Assay Overview: CREB (cyclic-AMP Responsive Element Binding Protein) is a cellular transcription factor. It binds to certain DNA sequences called cAMP Responsive Elements (CRE) and regulates the transcription of the genes. […] This cell line can be used to find agonists/antagonists of the cyclic AMP signaling pathway. The activation of the report gene under culture conditions can be detected by fluorescence intensity. This cell line has been used to screen the Tox21 10K compound library to identify agonists that induce oxidative stress. The cytotoxicity of the Tox21 compound library against the CRE-bla cell line was tested in parallel by measuring the cell viability using CellTiter-Glo assay (Promega, Madison, WI) in the same wells.
# Tox21 Assay Protocol Summary: CRE-bla Hek 293T cells were suspended in assay medium (DMEM containing 10% dialyzed FBS, 0.1 mM NEAA, 1 mM sodium pyruvate and 25 mM HEPES) and dispensed at 2,000 cells/4 uL /well into 1536-well black wall/clear bottom plates using a Multidrop Combi (ThermoFisher Scientific, Waltham, MA) dispenser. After the assay plates were incubated at 37 C/5% CO2 for 18 hrs, 23 nL of compounds dissolved in DMSO, positive controls or DMSO only was transferred to the assay plate by a pintool workstation (Kalypsys, San Diego, CA), followed by addition of 1 uL of 1.25uM NKH477 (0.25 uM as final concentration) in assay medium using a Flying Reagent Dispenser (Aurora Discovery, San Diego, CA). The plates were incubated at 37 C and 5% CO2 for 3 hrs. Then 1 uL of LiveBLAzer B/G FRET substrate (Invitrogen, Carlsbad, CA) was added to each well using Bioraptr Flying Reagent Dispenser (FRD, Aurora Discovery, San Diego, CA). The plates were incubated at room temperature for 2 h, then fluorescence intensities were measured using an Envision plate reader (PerkinElmer, Shelton, CT) at Excitation 405nm, Emission 460nm and 530nm. The % activity was determined from the ratio of 460nm/530nm. For cell viability readout that measures cytotoxicity, 4 uL /well of CellTiter-Glo reagent was added into the assay plates using Bioraptr FRD. After 30 min incubation at room temperature, the luminescence intensity in the assay plates was measured using a ViewLux (PerkinElmer, Shelton, CT) plate reader.
# Potency is the fitted concentration of half-maximal effect.
Structure (SMILES),Potency,"viability change, negative = cytotoxic"
CC(CCO)CC(C)(C)C (stereo not given),inactive,–
Cc1cc(F)ccc1-c1cc(N2CC[C@@H](O)[C@H]2CO)ncc1N(C)C(=O)C(C)(C)c1cc(C(F)(F)F)cc(C(F)(F)F)c1,44.6 µM (active),–
CCC(O)CO (stereo not given),inactive,–
CCCCCCCCCCCCCCCCCl,–,3.61% [at 18.9 µM] (inactive)
c1ccc2cnccc2c1,inactive,–
CCn1c2ccccc2c2cc([N+](=O)[O-])ccc21,inactive,–
O=C1CC2(CCCC2)CC(=O)N1CCCCN1CCN(c2ncccn2)CC1,inactive,–
O=C1Cc2ccccc2N1c1c(Cl)cccc1Cl,inactive,–
O=Cc1cccc(Br)c1,inactive,–
O=S(=O)(O)CCS,inactive,–
CC(=O)OCC(=O)Nc1cc(C#N)cc(NC(=O)COC(C)=O)c1Cl,inactive,–
CC(C)COC(=O)COc1cc(Cl)c(Cl)cc1Cl,inactive,–
CC(=O)N[C@@H](CO)C(=O)N[C@@H](CC(=O)O)C(=O)N[C@@H](CCCCN)C(=O)N1CCC[C@H]1C(=O)O,inactive,–
Cc1cc(=O)oc2cc(O)cc(O)c12,inactive,–
Cc1c(-c2ccc(O)cc2)n(Cc2ccc(OCCN3CCCCCC3)cc2)c2ccc(O)cc12,inactive,–
C[C@]12CC[C@@H]3c4ccc(O)cc4CC[C@H]3[C@@H]1CC[C@@H]2O,inactive,–
O=C(O)c1cccc(-c2noc(-c3ccccc3F)n2)c1,23.7 µM (active),–
N[C@@H](CCC(=O)O)C(=O)O,inactive,–
CC(=O)Nc1ccccc1,inactive,–
NC[C@H](O)c1ccc(O)c(O)c1,inactive,–

Structure (SMILES),Potency,"viability change, negative = cytotoxic"
CCOC(=O)COc1cc(-n2ncc(C(F)(F)F)c(C)c2=O)c(F)cc1Cl,inactive,–
CC(O)CN(CCCN(C)C)CCCN(C)C (stereo not given),inactive,–
Nc1cccc2c(N)cccc12,inactive,–
Cc1cccc(Nc2ccccc2)c1,inactive,–
OC(CCN1CCCCC1)(c1ccccc1)C1CCCCC1 (stereo not given),inactive,–
CCCC(C)CO (stereo not given),inactive,–
CCCCCCCC[N+](CCCCCCCC)(CCCCCCCC)CCCCCCCC,19.3 µM (active),–
COc1ccccc1OC(=O)Oc1ccccc1OC,inactive,–
O=C(/C=C/c1ccccc1)OCCc1ccccc1,inactive,–
CC[C@]12CCCN3CCc4c(n(c5ccccc45)[C@@](O)(C(=O)OC)C1)[C@@H]32,inactive,–
COCCOC(=O)c1ccccc1C(=O)OCCOC,inactive,–
CCN(CC)C(=O)N(CC)CC,inactive,–
COC(=O)CC(=O)OC,inactive,–
CCCCCCC#CC(=O)OC,inactive,–
[Cl][Sc]([Cl])[Cl],inactive,–
CCCCN1C(=O)c2ccccc2C1=O,inactive,–
OCc1cccc(Oc2ccccc2)c1,inactive,–
FC(F)(F)C(F)(F)C(F)(F)C(F)(F)CCI,inactive,–
CC1=CC[C@@H]2C[C@H]1C2(C)C,–,-0.978% [at 18.9 µM] (inactive)
CCc1cccc(CC)c1NC(=O)C(=O)O,inactive,–
